In PubChem BioAssay AID1259421 (Broad Institute, 2018):
Values joined by “and” are separate entries in the source; they are usually repeats but may differ in a detail not shown here. Identical values can stand only once. In all, about 6,400 compounds went through this assay and about 610 (9.5%) were called active. Cut-off read from the data, not from the text of the source: active = activity change below about -70%; inconclusive = no clear call, values can overlap the other calls; inactive = above that. Shown is part of a subset that was picked to be rich in actives. Where a SMILES comes first, the peptide text is derived from it. Bridges are numbered along the chain shown (N, C = ends). [ ]: non-standard residue; d: D form. The star is where a group is joined. ξ: configuration not given here. Heptanoyl(6-Me) = CC(C)CCCCC(=O)*; ξDab = NCCC(N)C(=O)O; ξT = CC(O)C(N)C(=O)O

test: Toxoplasma gondii ME49Luc growth in HeLa cells, luciferase, no IFN-y, primary screen (AID 1259421); settings: T. gondii ME49Luc in HeLa, 72 h, stronger effect = lower value, concentration not given here

| SMILES | activity change, negative = inhibition |
| --- | --- |
| CCOC(=O)[C@H](C)C[C@@H](Cc1ccc(-c2ccccc2)cc1)NC(=O)CCC(=O)O | 5.47% (inactive) |
| Cc1cc(-c2cc(O)ccc2Cl)cc2nnc(Nc3ccc(OCCN4CCCC4)cc3)nc12 | -89.7% (active) |
| CCCCC[C@H](O)/C=C/[C@@H]1[C@H]2C/C(=C/CCCC(=O)O)O[C@H]2C[C@H]1O | 13.9% (inactive) |
| Cc1nn(-c2ccccc2)c(C)c1/C=N/N1CCN(Cc2ccccc2)CC1 | 7.74% (inactive) and 0.523% (inactive) |
| Cc1cccc(-c2[nH]c(C(C)(C)C)nc2-c2ccc3nccnc3c2)n1 | -81% (active) |
| CC(C)CCCCC(=O)NC(CCN)C(=O)NC(C(=O)NC(CCN)C(=O)NC1CCNC(=O)C(C(C)O)NC(=O)C(CCN)NC(=O)C(CCN)NC(=O)[C@H](CC(C)C)NC(=O)[C@@H](CC(C)C)NC(=O)C(CCN)NC1=O)C(C)O (stereo partly drawn) ({Heptanoyl(6-Me)}-[ξDab][ξT][ξDab][ξDab][ξDab][dL]L[ξDab][ξDab][ξT]; lactam 4-C) | 5.64% (inactive) |
| O=c1[nH]ccc2c(S(=O)(=O)N3CCCNCC3)cccc12 | 13.8% (inactive) and 2.48% (inactive) |
| Cc1ccc(/C=C2\CNC/C(=C\c3ccc(C)cc3)C2=O)cc1 | -83.2% (active) |
| COC(=O)Nc1ccc(-c2nc(N3CCOCC3)c3cnn(C4CCN(C(=O)OC)CC4)c3n2)cc1 | 21.2% (inactive) |
| C=CC(=O)Nc1cccc(Nc2nc(Nc3ccc(Oc4ccnc(C(=O)NC)c4)cc3)ncc2F)c1 | -38.8% (inactive) |
| CC(C)=CCC[C@](C)(O)[C@H]1CC[C@]2(C)[C@@H]1[C@H](O)C[C@@H]1[C@@]3(C)CC[C@H](O)C(C)(C)[C@@H]3CC[C@]12C | 27.9% (inactive) |
| FC(F)(F)c1ccccc1-n1ccnc1 | -1.27% (inactive) |
| CC(=O)O[C@H]1C[C@@]2(C)[C@@H](C[C@@H](O)[C@H]3[C@@]4(C)CC[C@@H](O)[C@@H](C)C4CC[C@@]32C)/C1=C(/CCC=C(C)C)C(=O)O (stereo partly drawn) | -17.8% (inactive) |
| C[C@@H]1CC2C3CCC4=CC(=O)C=C[C@]4(C)[C@@]3(F)[C@@H](O)C[C@]2(C)[C@H]1C(=O)CO (stereo partly drawn) | -13.5% (inactive) and -8.09% (inactive) |
| CC(=O)O[C@]1(C(C)=O)CC[C@H]2[C@@H]3CCC4=CC(=O)CCC4=C3[C@@H](c3ccc(N(C)C)cc3)C[C@@]21C | -58.3% (inactive) |
| Oc1ccc([C@@H]2Oc3ccc(O)cc3[C@@H]3CCC[C@@H]32)cc1 | 6.56% (inactive) |
| COc1ccc(-c2cc(=O)c3c(O)cc(O)cc3o2)cc1 | 127% (inactive) |
| CCCS(=O)(=O)Nc1ccc(F)c(C(=O)c2c[nH]c3ncc(Cl)cc23)c1F | -26.4% (inactive) |
